Screening results as filed in PubChem BioAssay.
Compounds with a hit are over-represented: about 8.9% of the library has one in this group of screens.
D1 allo mod = D1 dopamine receptor (human) allosteric modulation | 5.9% of 58,000 active | P21728 | HEK293 D1, CRE-luciferase, dopamine EC30 potentiation; actives deviate in either direction | B-score at 10 µM;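 active = luminescence count or its row- and column-corrected plate score outside the 99.7% band of the plate's sample wells, on either side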
Target sequence (P21728 whole entry, looked up): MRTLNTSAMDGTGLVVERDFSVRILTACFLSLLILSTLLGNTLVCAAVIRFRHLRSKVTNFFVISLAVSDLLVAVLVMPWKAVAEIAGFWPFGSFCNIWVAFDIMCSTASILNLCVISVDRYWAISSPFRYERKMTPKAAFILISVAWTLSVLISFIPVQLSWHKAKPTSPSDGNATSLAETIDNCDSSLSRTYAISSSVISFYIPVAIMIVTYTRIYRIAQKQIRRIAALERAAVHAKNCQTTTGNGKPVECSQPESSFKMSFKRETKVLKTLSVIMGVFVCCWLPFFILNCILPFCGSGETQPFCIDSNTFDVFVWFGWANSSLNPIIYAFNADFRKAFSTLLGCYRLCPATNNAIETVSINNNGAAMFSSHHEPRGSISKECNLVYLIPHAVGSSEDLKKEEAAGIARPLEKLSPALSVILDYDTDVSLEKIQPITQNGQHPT
WNV NS2B-NS3 inh = blocks West Nile virus NS2B-NS3 protease activity; WNV NS2B-NS3 protease, fluorogenic substrate Ex360/Em465; active compounds read low; z-score (no concentration beside the values); 0.18% of 65,000 active; AID 577; in the data active = z-score below about -3
M1 ag = agonists of M1 muscarinic receptor; CHO-M1 cells, Fluo-4 calcium fluorescence, agonist mode; active compounds read high; B-score at 10 µM; 3% of 64,000 active;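 active = fluorescence rise, raw or as B-score row- and column-corrected plate score, outside the 99.7% band of its plate's samples, either direction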
Htt clearance = mutant huntingtin protein clearance; HeLa Exon1htt(103Q)mCFP, aggregate imaging; zero = plate's median compound well; inhibition, % at 1.5 µM; 0.42% of 47,000 active;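 active = inhibition of aggregate fluorescence above about 70%, also judged a hit by eye on the cell image, limit read from the data, passing the limit was not always enough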;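 also: cells exposed to compound for three days before fixation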
M1 antag = antagonists of rat M1 muscarinic receptor | P08482 | CHO-M1 cells, Fluo-4 calcium, ACh EC80 antagonist mode; active compounds read low | B-score at 10 µM | 3.4% of 64,000 active;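 active = calcium fluorescence response, raw or row-and-column corrected B-score, differing from the plate sample mean either way at a set confidence level, mostly lower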
M1 antag conf = confirmation of rat M1 muscarinic receptor antagonists. shares compounds with M1 antag. CHO-M1 cells, Fluo-4 calcium, ACh EC80 antagonism; active compounds read low. calcium response (max-min fluorescence) at 10 µM. 43% of 1,700 active. AID 677;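 active = calcium response below the same-plate mean of wells given acetylcholine alone at its 80%-effect dose, minus 3 SD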
mGluR4 antag = mGluR4 (human) activity, M1 antagonist secondary assay. CHO-mGluR4 calcium flux, Fluo-4 fluorescence, glutamate EC80; active compounds read low. fluorescence response (max-min) at 10 µM. 0.9% of 1,700 active. AID 678. shares compounds with M1 antag;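 active = fluorescence response below the plate's average for near-maximal glutamate wells, less 3 SD of those wells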;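 also: raw unnormalized fluorescence span taken in the window right after glutamate addition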
Hits are given with their value.

Screening CCCN(CCC)CCCNC(=O)c1cc2c(=O)n(C)c3ccccc3c2n1C returned D1 allo mod inactive, WNV NS2B-NS3 inh inactive, M1 ag inactive, M1 antag -4.4, M1 antag conf 441 and mGluR4 antag inactive.
For CCCCN(CC)CCNc1c(N2CCN(C(=O)OCC)CC2)c(=O)c1=O the results were WNV NS2B-NS3 inh inactive, M1 ag inactive, Htt clearance inactive, M1 antag -2.1, M1 antag conf inactive and mGluR4 antag inactive.
COCCn1c(SCC(=O)OC(C)C)nnc1-c1ccccc1 was read as D1 allo mod inactive, WNV NS2B-NS3 inh inactive, M1 ag inactive, Htt clearance inactive and M1 antag inactive.
For Cc1ccc(S(=O)(=O)N2CCC(C(=O)NCCN3CCCCCC3)CC2)cc1 the results were D1 allo mod inactive, WNV NS2B-NS3 inh inactive, M1 ag inactive, Htt clearance inactive, M1 antag -3.5, M1 antag conf 527 and mGluR4 antag inactive.
For O=C(CCN1CCc2ccccc2CC1)c1ccc2c(c1)OCCO2 the results were WNV NS2B-NS3 inh inactive, M1 ag inactive, M1 antag -3.86, M1 antag conf 215 and mGluR4 antag inactive.
`CCCCc1cc(=O)oc2c(CN3CCCC3)c(O)ccc12` gave WNV NS2B-NS3 inh inactive, M1 ag inactive, Htt clearance inactive, M1 antag -2.3, M1 antag conf inactive and mGluR4 antag inactive.
For COc1cc(NS(=O)(=O)c2ccc(NC(=O)c3ccco3)cc2)nc(OC)n1 the results were D1 allo mod inactive, WNV NS2B-NS3 inh inactive, M1 ag inactive, Htt clearance inactive, M1 antag -2.2, M1 antag conf inactive and mGluR4 antag inactive.
`O=C(Nc1ccc(N2CCN(C(=O)c3ccc(Cl)cc3)CC2)cc1)c1cc2ccccc2o1` gave Htt clearance inactive.
`Cc1ccc(NC(=O)NC2CCCCC2)cc1Cl` gave D1 allo mod inactive, WNV NS2B-NS3 inh inactive, M1 ag inactive, Htt clearance inactive, M1 antag -1.1, M1 antag conf inactive and mGluR4 antag inactive.
`O=C(OCCCN1C(=O)c2ccccc2C1=O)c1ccco1` gave D1 allo mod inactive, WNV NS2B-NS3 inh inactive, M1 ag inactive, Htt clearance inactive and M1 antag inactive.
`Cc1noc(C)c1S(=O)(=O)N1CCC(C(=O)NCCN2CCC(C)CC2)CC1` gave WNV NS2B-NS3 inh inactive, M1 ag inactive, M1 antag -4.3, M1 antag conf inactive and mGluR4 antag inactive.
`COc1cc(C)nc(Oc2ccc(=O)[nH]n2)n1` gave WNV NS2B-NS3 inh inactive, M1 ag inactive and M1 antag inactive.
O=C(NCc1ccccc1)c1ccc(=O)[nH]n1 was read as WNV NS2B-NS3 inh inactive, M1 ag inactive and M1 antag inactive.
For CN(C)C(CNc1nnnn1-c1ccccc1)c1ccco1 (stereo not given) the results were D1 allo mod inactive, WNV NS2B-NS3 inh inactive, M1 ag inactive, Htt clearance inactive, M1 antag -0.79, M1 antag conf inactive and mGluR4 antag inactive.
Screening CC(=O)Nc1nc(C(=O)Nc2c(C)n[nH]c2C)cs1 returned D1 allo mod inactive, WNV NS2B-NS3 inh inactive, M1 ag inactive, Htt clearance inactive, M1 antag -2.9, M1 antag conf inactive and mGluR4 antag inactive.
For Cc1ccc(C)n1-c1sc2c(c1C#N)CCCC2 the results were Htt clearance inactive.
Screening N#CC1=C(N)NC(SCc2ccccc2)=C(C#N)C12CCCCC2 returned D1 allo mod inactive, WNV NS2B-NS3 inh inactive, M1 ag inactive, Htt clearance inactive and M1 antag inactive.
CC(C)C(=O)Nc1cccc(-c2nc3ccccc3o2)c1 was read as D1 allo mod inactive, WNV NS2B-NS3 inh inactive, M1 ag inactive, Htt clearance inactive and M1 antag inactive.
`COc1ccccc1N1CCN(C(=O)Nc2cccc(C)c2)CC1` gave D1 allo mod inactive, WNV NS2B-NS3 inh inactive, M1 ag inactive, Htt clearance inactive and M1 antag inactive.
